Compound activity (PubChem BioAssay)
aGlu spleen mod: inhibits or activates alpha-glucosidase in human spleen homogenate; human spleen homogenate, 4-MU-alpha-glucoside fluorescence; Potency, µM (series often up to 79.9 µM), inactives show top-dose activity change, negative = inhibition, actives largely listed as inhibitors; hit rate 0.006% among 240,000; AID 2112;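 further: potency means the concentration at half of the fitted maximal effect; 0% = enzyme with vehicle and -100% = no enzyme basal signal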
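Enzyme source: human spleen homogenate, 1 ug/well. Buffer 50 mM citric acid/K phosphate pH 5.0, 0.01% Tween-20. 4-MU-alpha-glucoside 1 mM; 37 C x 40 min; NaOH/glycine stop; fluorescence.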
GAA inh: alpha-glucosidase (human) inhibition | hit rate 0.005% among 200,000 | purified human GAA, 4-MU-alpha-glucoside fluorescence | Potency, µM (top dose mostly 76.9 µM), for inactives: at the top dose activity change, negative = inhibition, most hits filed as inhibitors | P10253 | AID 1466;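 further: potency means the concentration at half of the fitted maximal effect; plate controls were uninhibited enzyme wells for no effect and no-enzyme background for full effect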
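Human enzyme at 4 nM with 400 uM 4-methylumbelliferyl-alpha-D-pyranoside, citrate/phosphate buffer pH 5.0, 0.005% Tween-20, 20 min at room temperature. Compounds up to 77 uM. 4-MU fluorescence (Ex 365/Em 440) read after NaOH/glycine stop; AC50 from Hill fit.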
N370S GC mod: N370S glucocerebrosidase modulation, Gaucher chaperone candidate; P04062; N370S GC spleen homogenate, 4MU-glucoside fluorescence; Potency, µM (titrated, usually from 59.4 µM), for the others: at the highest dose activity change, negative = inhibition, hits mostly inhibitors; hit rate 0.092% among 330,000; AID 2101;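 further: potency means the concentration at half of the fitted maximal effect; 0% = full enzyme activity and -100% = no enzyme basal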
aGal spleen mod: inhibits or activates alpha-galactosidase in human spleen homogenate; P06280; human spleen homogenate, 4MU-alpha-Gal fluorescence, 40 min; Potency, µM (doses to about 80 µM), inactives show at the top dose activity change, negative = inhibition, actives largely listed as inhibitors; hit rate 0.008% among 240,000; AID 2107;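 further: potency means the concentration at half of the fitted maximal effect; 0% = enzyme with vehicle and -100% = no enzyme basal signal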
Target sequence (P06280 32-429 limits assumed): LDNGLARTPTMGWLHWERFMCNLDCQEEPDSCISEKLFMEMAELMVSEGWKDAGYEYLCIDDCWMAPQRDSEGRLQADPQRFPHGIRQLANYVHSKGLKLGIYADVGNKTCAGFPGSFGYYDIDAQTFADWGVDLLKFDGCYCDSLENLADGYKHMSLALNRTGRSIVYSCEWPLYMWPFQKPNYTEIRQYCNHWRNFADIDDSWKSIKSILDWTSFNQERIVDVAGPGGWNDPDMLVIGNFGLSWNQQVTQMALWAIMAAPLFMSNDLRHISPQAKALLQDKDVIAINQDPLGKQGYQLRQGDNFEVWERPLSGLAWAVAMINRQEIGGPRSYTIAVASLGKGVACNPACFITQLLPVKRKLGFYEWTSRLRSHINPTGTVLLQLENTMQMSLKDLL
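Human spleen homogenate (1 ug) as enzyme source, 4-methylumbelliferyl-alpha-D-galactopyranoside 1 mM final, citrate/phosphate pH 5.0 with 0.01% Tween-20. Compounds 40 min at 37C, NaOH/glycine stop; fluorescence Ex 365/Em 440, Hill-fit AC50.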
GAA glycogen: inhibitors or activators of human alpha-glucosidase glycogen cleavage; recombinant GAA, glycogen substrate, Amplex Red glucose oxidase fluorescence; hit rate 0.38% among 300,000; Potency, µM (highest dose often 76.4 µM), for the others: at the top dose activity change, negative = inhibition, hits mostly inhibitors;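 further: potency means the concentration at half of the fitted maximal effect; 0% = full enzyme reaction and -100% = no-enzyme basal signal; the screen sought inhibitors and activators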
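Recombinant human alpha-glucosidase (4 nM final) hydrolysed bovine liver glycogen (30 ug) for 40 min at 37 C in pH 5.0 citrate/phosphate with 0.01% Tween-20. Released glucose detected by glucose oxidase/Amplex Red, Ex 573/Em 610 nm. Compounds up to 77 uM; AC50 from Hill fits.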
GLA inh pH 4.5: inhibitors of human alpha-galactosidase A at pH 4.5; P06280; purified enzyme, 4-MU-alpha-Gal fluorescence, pH 4.5; activity change, negative = inhibition, % at 105 µM; 230,000 tested, under 10 active;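 further: 0% = full activity with enzyme and -100% = basal without enzyme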
An asterisk follows results filed as active; ? = inconclusive; . = not tested or not shown; [ ] = dose if it differs, or a comment. Only some compounds are listed: those with a hit (about 0.43% of all), similar ones and a draw of the others. The call rests on the fitted dose curve; in most records, active means well fitted curve in the direction sought with a large enough effect; inconclusive means small, poorly fitted or top-dose-only effect, or another doubt; inactive means no such curve, though single readings can be large; an effect the other way counts as inactive or inconclusive.

SMILES	aGlu spleen mod	GAA inh	N370S GC mod	aGal spleen mod	GAA glycogen	GLA inh pH 4.5
S=C(Nc1ccc(Oc2ccccc2)cc1)N(CCCN1CCOCC1)Cc1ccccn1	5%	0%	10µM*	9%	-5%	-5
COc1ccc(Br)cc1CNc1ccc(N2CCOCC2)cc1	.	.	-7%	.	22µM*	.
CC#CC[N+](C)(C)CCCCCCCCCC	-6%	.	16µM*	9%	17%	-6
CCOC(=O)c1c(N)sc2c1CCC(C)C2 (configuration not stated)	1%	-3%	3%[2.35 µM]	2%	?	-15
O=C(/C=C/c1ccc(O)c(O)c1)NC(=O)c1ccccc1O	4%	.	-24%	11%	3.5µM*	-5
CC(CCc1ccccc1)NC(=O)CN1CCN(Cc2ccccc2)C1=O (configuration not stated)	-3%	5%	6%	-8%	12%	-6
O=c1[nH]c(CN2CCN(c3ccccc3O)CC2)nc2ccccc12	2%	?	-8%	7%	7.9µM*	-2
Cc1cc(OCCn2cc(/C(N)=N/O)c3ccccc32)ccc1Cl	-20%	-5%	?	2%	18µM*	2
Cc1ccc(Cl)cc1NC(=O)Cn1c(=O)c2ccccc2n2nncc12	.	.	.	.	-11%[76.3 µM]	.
Cc1ccc(OCCn2cc(C(=S)N3CCCC3)c3ccccc32)cc1C	-19%	1%	13%	-2%	-3%	3
CC/C(=C\C(=O)c1ccncc1)Nc1ccc(O)cc1	-8%	-8%	3%[2.35 µM]	9%	45µM*	-14
CCN(Cc1ccccc1)S(=O)(=O)c1ccc(C(=O)N(CCCN(C)C)c2nc3cc(C)cc(C)c3s2)cc1	.	.	14µM*	.	.	.
COc1cc(CNc2ccc(N3CCOCC3)cc2)cc(Br)c1OC	-20%	3%	-10%	2%	45µM*	-2
COC(=O)c1ccc(C(/C=C/[C@@H](C)C(=O)NCCN2CCCC2)NC(=O)OCc2ccccc2)cc1 (some centres not stated)	-9%	.	0%	5%	.	-18
Cc1c(C)n(Cc2ccccc2)c2ccc(C(=O)NCCN3CCOCC3)cc12	.	.	?	.	8%[76.3 µM]	.
COc1ccc(-c2cc(=O)c(C(=O)c3ccc(C)cc3)n[nH]2)cc1	?	11%	27%	40µM*	6%	11
C/C=C1\COC(C(=O)NCCN2CCOCC2)(C(F)(F)F)C=C1C=C(C)C (configuration not stated)	-3%	.	14µM*	2%	.	.
CCOc1ccc(Nc2nc(Cc3nnc(SCC(=O)NCC4CCCO4)n3C)cs2)cc1 (configuration not stated)	-8%	-3%	4%	-7%	11µM*	8
CC1CCN(S(=O)(=O)c2ccc3c(c2)CCC(=O)N3CC(=O)Nc2cccc(C#N)c2)CC1	.	.	-11%	.	.	.
CCOc1ccc(N2Nc3n[nH]c(N)c3N2)cc1	-14%	-8%	-11%	-2%	22µM*	-4
Cc1cn(C2CC3OCC(NC(=O)C(NC(=O)OC(C)(C)C)C(C)OCc4ccccc4)C3O2)c(=O)[nH]c1=O (configuration not stated)	-3%	.	-4%	0%	.	.
C=CCn1c(-c2cc(-c3ccccc3)sc2N)n[nH]c1=S	1%	-1%	2%	9%	22µM*	-3
C#CCOCCOCCOCCNc1nc(N2CCN(C(=O)CCCCCCCCCCNC(=O)[C@H](CCCCN)n3cc(C[C@@H](C)CC)nn3)CC2)nc(N2CCN(C(=O)CCCCCCCCCCNC(=O)[C@@H]([C@H](C)O)n3cc(C)nn3)CC2)n1	.	.	11µM*	.	.	.
COc1cc(/C=N/Nc2ccccn2)ccc1O	-4%	.	-14%	0%	25µM*	-5
CC(C)c1onc(-c2c(Cl)cccc2Cl)c1COc1ccc(/C=C/c2cccc(C(=O)O)c2)c(Cl)c1	7%	.	10%	11%	.	.
SMILES	aGlu spleen mod	GAA inh	N370S GC mod	aGal spleen mod	GAA glycogen	GLA inh pH 4.5
C#CCOCCOCCOCCNc1nc(N2CCN(C(=O)CCCCCCCCCCNC(=O)Cn3cc(C[C@@H](C)O)nn3)CC2)nc(N2CCN(C(=O)CCCCCCCCCCNC(=O)[C@H](CCCCN)n3cc(CCCC(=O)O)nn3)CC2)n1	.	.	-14%	.	.	.
O=C(c1ccc([N+](=O)[O-])cc1)N1c2ncnn2C2(CCCCC2)[C@@H]2CCCC[C@@H]21	.	.	.	.	4%[76.3 µM]	.
NNC(=O)CN1C(c2ccccc2)=Nc2ccc(Br)cc2C1c1ccccc1 (configuration not stated)	-1%	-3%	40µM*	-7%	-15%	3
C#CCOCCOCCOCCNc1nc(N2CCN(C(=O)[C@H](C)n3cc(CCCN=C(N)N)nn3)CC2)nc(N2CCN(C(=O)[C@H](CCCCN)n3cc(CCCC)nn3)CC2)n1	-8%	-2%	1%	0%	3%	1
NC(=S)N=Nc1ccc(NN=C(N)N)cc1	.	.	-9%	.	40µM*	.
COc1ccc(N=Cc2sc(O)c3ccccc23)cc1	-1%	-11%	-15%	-10%	20µM*	-12
CCCN1C(=O)c2[nH]nc(-c3cccc(OC)c3)c2C1c1ccccn1 (configuration not stated)	.	.	.	.	-1%[76.3 µM]	.
O=C(NCC(c1cccnc1)N1CCN(Cc2ccccc2)CC1)C(=O)Nc1cccc(F)c1 (configuration not stated)	.	.	.	.	2%[76.3 µM]	.
C=C1C2=CC(=O)OC(c3ccoc3)[C@]2(C)CCC1[C@]1(C)C=CC(=O)C(C)(C)C1CC(=O)OC (some centres not stated)	5%	.	-2%	14%	.	-5
COc1ccccc1CNc1n[nH]c(NCc2ccccc2OC)n1	5%	-11%	-2%	6%	25µM*	-6
Cc1cc(O)cc(C)c1Cl	-7%	.	-3%	-4%	.	2
Cc1ccc(Cl)cc1N1CCN(S(=O)(=O)c2ccc3[nH]c(=O)ccc3c2)CC1	.	.	-7%	.	0%[76.3 µM]	.
Cc1cc(-c2ccc(N=Nc3cc(S(=O)(=O)O)c4ccccc4c3N)c(C)c2)ccc1N=Nc1cc(S(=O)(=O)O)c2ccccc2c1N	-12%	.	?	-7%	.	.
O=[N+]([O-])c1ccccc1/C=N\Nc1nccs1	.	.	-9%	.	.	.
COc1cc(/C=C/c2nc3ccccc3s2)cc(OC)c1O	-11%	-10%	-10%	-6%	18µM*	-13
NC(=O)C(=CNc1nc(-c2ccc(Cl)c(Cl)c2)cs1)C(N)=O	-3%	.	-19%	7%	7.1µM*	0
Cc1ccc(NC(=O)CC(C)S(=O)(=O)c2ccc3c(c2)NC(=O)CO3)c(C)c1 (configuration not stated)	.	.	.	.	15%[76.3 µM]	.
Cc1ccc(S(=O)(=O)N/N=C/c2ccc(O)cc2O)cc1[N+](=O)[O-]	-1%	.	8%	6%	25µM*	2
Cc1ccc(-c2nc3cccc(C)n3c2Nc2ccc3c(c2)OCO3)o1	.	.	.	.	1.8µM*	.
N#CCCS(=O)(=O)c1ccccc1	3%	.	-8%	10%	.	-14
CCC(=Nc1ccccc1O)C1=C(O)CC(c2ccccc2)CC1=O (configuration not stated)	-4%	.	-21%	-3%	13µM*	1
CN1/C(=N\O)c2cccc3cccc1c23	5%	3%	-2%	7%	35µM*	3
Cc1cc(C(C#N)c2ccccc2)n2ncnc2n1 (configuration not stated)	2%	?	1%	8%	25µM*	2
CC(C)C[C@H](NC(=O)[C@H](CC(C)C)NC(=O)[C@@H](Cc1c[nH]c2ccccc12)NC(=O)[C@H](Cc1ccccc1)NC(=O)[C@@H](Cc1c[nH]c2ccccc12)NC(=O)[C@H](CCC(N)=O)NC(=O)[C@H](CCC(N)=O)NC(=O)[C@@H]1CCCN1C(=O)[C@H](CCCCN)NC(=O)[C@@H]1CCCN1C(=O)[C@H](N)CCCN=C(N)N)C(N)=O	-5%	.	-3%	7%	.	.
Cc1c(CNCCc2ccc(S(N)(=O)=O)cc2)c(C(=O)O)c(C)n1Cc1ccc(Cl)cc1	.	.	.	.	50µM*	.
CCOC(=O)C(C)NC(=O)C1CCN(c2ncnc3c2nc2n3CCCCC2)CC1 (configuration not stated)	.	.	.	.	-8%[76.3 µM]	.
